Assay [1] is described as follows: qHTS Assay for Agonists of the Thyroid Stimulating Hormone Receptor. As to conditions: HEK293-CNG-TSHR cells, membrane potential dye, cAMP; measured here: parental cells max response. From the text: (§1) NIH Chemical Genomics Center [NCGC]
(§2) NIH Molecular Libraries Screening Centers Network [MLSCN]
(§3) PI Name: Dr. Marvin Gershengorn, NIH
(§4) Thyroid Stimulating Hormone Receptor
(§5) TSH is an alpha/beta heterodimeric glycoprotein hormone secreted from the anterior pituitary gland which belongs to the glycoprotein hormone family. The actions of TSH are mediated by a seven-transmembrane receptor, which upon TSH binding couples preferentially to the G-alpha (s) protein (Gs), resulting in activation of adenylate cyclase and increase in cyclic adenosine 3', 5' monophosphate (cAMP). The TSH receptor (THSR) is mainly expressed in thyroid follicular cells and regulates their growth and function. Recombinant TSH is used to activate TSHR in patients with thyroid cancer receiving thyroid hormone suppression therapy and to screen for residual tumor after surgery, but it is expensive and must be administered intramuscularly. An orally active small molecule TSHR agonist would serve as an invaluable research tool for studying TSHR pharmacology and physiology, and would have multiple advantages in therapeutic settings. However, no selective small molecule agonist of the TSH receptor exists, and no small molecule screen for TSHR agonists has ever been reported.
(§6) This cell based assay utilized a cyclic nucleotide gated ion channel (CNG) as a biosensor for cAMP induction by potential TSHR agonists.
(§7) HEK 293 cells stably expressing the TSHR as well as a modified CNG were purchased from BD biosciences. Stimulation of cAMP production causes the CNG to open and subsequent membrane depolarization to occur. A fluorescent membrane potential dye (BD biosciences) was utilized to detect cAMP stimulation in TSHR cells.
(§8) The cells were maintained in DMEM medium (Invitrogen) containing 10 % FBS (Hyclone), 100 units/ml Penicillin, 100 ug/ml Streptomycin (Invitrogen), and 250 ug/ml Geneticin (Invitrogen) and 1 ug/ml Puromycin (Invitrogen) at 37C in 5% CO2. HEK 293 cells expressing CNG but without TSHR (parental cells) were used in concert to control for compounds signaling through endogenous receptors and targets of HEK 293 cells.
(§9) NCGC Assay Protocol Summary:
(§10) High Throughput Screening. Freshly passaged cells (TSHR or parental) were dispensed into 1536-well assay plates at 4 ul/well in DMEM containing phenol red (Invitrogen), 10% FCS (Hyclone), and 100 units/ml Penicillin, 100 ug/ml Streptomycin (Invitrogen) and incubated at 37 C with 5% CO2 for 20 to 36 hrs before the robotic screening. The screen was initiated by addition of 4 ul/well membrane potential dye containing 100 uM RO 20-1724 (Sigma Aldrich), followed by 60 min incubation at room temperature to allow for dye equilibration across the cell membrane. 23 nl/well compound or control was then added to the assay plates, which were incubated for additional 30 min before reading a Envision fluorescence plate reader (Perkin Elmer) in bottom-read mode for fluorescence intensity (emission at 590 nm).
(§11) Keywords: Thyroid-stimulating hormone TSH, TSHR, TSHR agonist, quantitative high throughput screening, qHTS, HTS, probe identification, CNG, cAMP, cyclic nucleotide gated ion channel PubChem
A general note: qHTS replaces the single test concentration by a dilution series.

Assay [2] has as its target Thyrotropin receptor (Homo sapiens) (UniProt P16473). Described as above. As to conditions: HEK293-CNG-TSHR cells (CNG channel as cAMP sensor), membrane potential dye, cAMP; series mostly up to 57.1 µM.
Text: as §1, §2, §3, §4, §5, §6, §7, §8, §9, §10, §11

In PubChem BioAssay AID926 (National Center for Advancing Translational Sciences (NCATS), 2007) one finds activation and Potency data, which are given here for 39 molecules.

Several values for one entry are separate records, joined by “and”; a condition that tells them apart may be missing. Equal values may be shown once. In all, about 73,000 compounds went through this assay and about 350 (0.48%) were called active. Another 17% or so got no clear call; they are omitted. The call rests on the fitted dose curve; in most records, active means well fitted activation curve with a large enough effect in the main read-out, with a control signal flat (not every such curve was filed as active); inconclusive means small, poorly fitted or top-dose-only effect, or a change in a side signal; inactive means no such curve, though single readings can be large or run the other way; reference of the percent scale not stated here. What follows is part of a selection rich in actives, with near analogues and random picks from the rest.
Potency means the concentration at half of the fitted maximal effect.

Chain of Thyrotropin receptor (Homo sapiens) (P16473 whole entry, looked up): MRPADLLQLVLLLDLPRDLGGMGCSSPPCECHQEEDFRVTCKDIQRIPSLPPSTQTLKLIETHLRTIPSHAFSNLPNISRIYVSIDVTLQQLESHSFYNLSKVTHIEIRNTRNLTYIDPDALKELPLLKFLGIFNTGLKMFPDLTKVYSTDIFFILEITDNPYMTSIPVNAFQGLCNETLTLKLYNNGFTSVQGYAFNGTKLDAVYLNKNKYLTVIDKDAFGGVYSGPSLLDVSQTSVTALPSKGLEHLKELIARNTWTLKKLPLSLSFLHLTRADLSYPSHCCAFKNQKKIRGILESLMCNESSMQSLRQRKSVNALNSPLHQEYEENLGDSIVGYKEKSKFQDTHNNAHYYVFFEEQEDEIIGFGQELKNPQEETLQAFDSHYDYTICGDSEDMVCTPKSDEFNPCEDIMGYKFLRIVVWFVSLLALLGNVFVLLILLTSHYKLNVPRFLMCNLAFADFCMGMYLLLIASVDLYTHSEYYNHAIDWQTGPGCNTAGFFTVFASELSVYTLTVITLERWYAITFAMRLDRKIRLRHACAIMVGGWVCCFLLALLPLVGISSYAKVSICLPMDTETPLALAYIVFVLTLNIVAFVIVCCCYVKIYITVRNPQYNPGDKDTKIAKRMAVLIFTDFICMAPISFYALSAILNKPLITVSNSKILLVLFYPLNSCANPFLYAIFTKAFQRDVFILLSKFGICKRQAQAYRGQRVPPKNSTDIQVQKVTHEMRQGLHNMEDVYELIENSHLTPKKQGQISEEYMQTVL

As to `CCCCNc1nc2c(c(=O)[nH]c(=O)n2C)n1CCOc1ccccc1`, the activation in assay [1] came out at 0.873%. Moreover, in assay [2], the Potency entry was “inactive”.
Take `COc1cccc([C@H]2Oc3ccc(OC)cc3/C(=N\OCC[C@@H]3C=C[C@H](OC(C)=O)[C@H](COC(C)=O)O3)[C@@H]2O)c1`: the activation is 1.81% in assay [1] and 9.23% [at 11.4 µM] (inactive) in assay [2].
In the same order, the values of `C/C(CCN1CCCCc2nc(C)c(C)cc21)=N\O[C@@H](C)c1cn([C@@H]2COC[C@@H]2O)nn1` are 6.27% and 4.59% [at 11.4 µM] (inactive).
Regarding `Cc1ccc(C(=O)CS(C)(=O)=O)cc1`, in assay [1], the activation is 1.73%. In addition, the Potency entry in assay [2] was “inactive”.
In the same order, the values of `c1nc(COc2nsnc2N2CCOCC2)cs1` are -7.01% and “inactive”.
On to `CC(=O)OCC1OC(C#Cc2ccccc2Cl)C=CC1OC(C)=O` (stereo not drawn), for which the activation in assay [1] is -0.512%; in assay [2] it was 0.546% [at 11.4 µM] (inactive).
In the same order, the values of `C/C(CCN1CCc2nc(-c3ccccc3)c(-c3ccccc3)cc2C1)=N\O[C@@H](C)c1cn([C@@H]2COC[C@@H]2O)nn1` are 0.56% and 6.46% [at 11.4 µM] (inactive).
For the molecule `COC(=O)CSC1=C(C#N)C(c2ccccc2OC)C(C(=O)OC)C(=O)N1` (stereo not drawn), the activation in assay [1] is -3.31%; in assay [2], -3.47% [at 11.4 µM] (inactive).
In the case of `Cc1ccc2c(c1)sc1ncc(NC(=O)c3ccccc3)c(=O)n12`, the activation in assay [1] was found to be 11.7%. Besides, in assay [2], the Potency entry was “inactive”.
For the molecule `O=C(CC1Nc2ccccc2NC1=O)Nc1ccccc1` (stereo not drawn), the activation in assay [1] was -1.43%. The Potency result in assay [2] was “inactive”.
With `O=C(Cn1nnc(-c2ccccc2)n1)NCc1ccc2c(c1)OCO2`, the activation in assay [1] stood at 12.1%. The Potency entry in assay [2] is “inactive”.
For `CCOc1ccc(-c2nnn(CC(=O)N3CCN(c4ccc(OC)cc4)CC3)n2)cc1OCC`, in that order: -8.4% and “inactive”.
`Cc1ccccc1NC(=O)NCc1ccco1`: the activation in assay [1] turned out to be 1.97%. Besides, the Potency entry in assay [2] was “inactive”.
For `CCCn1c(C)nc2c(NCCCCN(CC)CC)nc(C)nc21`, in that order: 4.8% and “inactive”.
For the molecule `CCc1ccccc1N(CC(=O)NCCSCc1ccco1)S(C)(=O)=O`, the activation in assay [1] is 6.61%; in assay [2], 16.8% [at 11.4 µM] (inactive).
In the case of `CO[C@H]1COC(=O)[C@@H](C)NC(=O)C/C=C\[C@@H](C)[C@H](OC)COC(=O)C/C=C\[C@@H]1C`, the activation in assay [1] was 2.45%; in assay [2], -73.4% [at 11.4 µM] (inactive).
For `CCCCCCn1c(SCC(=O)c2ccccc2)nc2c1c(=O)[nH]c(=O)n2C`, in that order: -2.08% and 3.88% [at 11.4 µM] (inactive).
Turning to `O=C(O)c1nccnc1C(=O)Nc1ccc(Br)cn1`, the activation in assay [1] is 3.73%. Moreover, the Potency result in assay [2] was “inactive”.
For `CNC(=O)C1(C)C=CC2(CCCCC2)N1C(C)=O` (stereo not drawn), in that order: 9.38% and “inactive”.
In the same order, the values of `CNC(=O)c1c(NC(=O)c2ccc(S(=O)(=O)N3CCOCC3)cc2)sc2c1CCC2` are 0.0362% and “inactive”.
`CCn1cc(NC(=O)Nc2ccc(OC)c(OC)c2)c(C(N)=O)n1`: the activation in assay [1] was 0.163%. In addition, the Potency result in assay [2] was “inactive”.
Consider `Cc1cccc(NC(=O)CSC(N)=O)c1C`, for which the activation in assay [1] amounted to -24.7%. For the same molecule, the Potency entry in assay [2] was “inactive”.
For `COc1ccc(S(=O)(=O)Nc2ccc(S(=O)(=O)N3CCCCC3)cc2)cc1OC`, in that order: -4.42% and “inactive”.
`COc1ccc(-c2n[nH]c(C)c2-c2ccc(OC)c(OC)c2)c(O)c1`: the activation in assay [1] was 11.3%. In addition, in assay [2], the Potency was 5.01 µM (active).
`COc1ccc(OC)c(Nc2nc(-c3ccc(O)c(O)c3)cs2)c1`: the activation in assay [1] was -4.42%. Further, in assay [2], the Potency entry was “inactive”.
With `Fc1ccc(-c2nnc3sc(-c4ccc5c(c4)OCO5)nn23)cc1`, the activation in assay [1] is 23.4%. In addition, the Potency entry in assay [2] was “inactive”.
In the same order, the values of `O=C(c1cccs1)N1CCN(Cc2ccc3c(c2)OCO3)CC1` are -2.72% and “inactive”.
In the same order, the values of `O=C(CC(Cc1ccccc1)C(=O)O)NCCc1ccc2c(c1)OCO2` (stereo not drawn) are 9.45% and “inactive”.
In the same order, the values of `COC(=O)C(C)Sc1ccc2nnc(-c3cccc(F)c3)n2n1` (stereo not drawn) are 2.29% and “inactive”.
Turning to `COc1ccc(OC)c(NC(=O)CSc2nc(N)c(-c3ccccc3)c(=O)[nH]2)c1`, in assay [1], the activation turned out to be 9.04%. Also, the Potency in assay [2] is 25.1 µM (active).
Take `c1ccc(COc2nsnc2N2CCOCC2)cc1`: in assay [1], the activation worked out at 27.1%. For the same molecule, in assay [2], the Potency is 31.6 µM (active).
For `COC(=O)C1(C)C=CCN1C(=O)c1ccccc1` (stereo not drawn), in that order: 22% and “inactive”.
For `CO[C@H]1COC(=O)CCC[C@@H](C)[C@H](OC)COC(=O)[C@@H](C)NC(=O)C/C=C\[C@@H]1C`, the results for the activation in assay [1] and in assay [2] were 4.76% and 0.571% [at 11.4 µM] (inactive), respectively.
For `C#CCC(C(=O)OC)(C(=O)OC)C(C[N+](=O)[O-])c1ccccc1` (stereo not drawn), in that order: -0.955% and 7.7% [at 11.4 µM] (inactive).
In the same order, the values of `O=C(O)[C@@H](O)Cc1ccccn1` are 4.67% and -3.52% [at 11.4 µM] (inactive).
As for `O=C(CN1C(=O)NC2(CCCCC2)C1=O)NCCC1=CCCCC1`, the activation in assay [1] stood at 3.28%. The Potency in assay [2] was 12.6 µM (active).
`COC(=O)C1=C(C)N(Cc2ccccc2)C2=C3C(=O)N(c4ccccc4)C(=O)C3[C@@](O)(C(=O)OC)C(=O)N2C1c1ccccc1` (stereo partly drawn): the activation was 9.18% and 2.67% in assay [1]; -0.785% [at 11.4 µM] (inactive) and 7.43% [at 11.4 µM] (inactive) in assay [2].
As to `CCc1ccccc1NC(=O)c1cccs1`, the activation in assay [1] turned out to be -1.56%. The Potency result in assay [2] is “inactive”.
For `O=C(COC(=O)CCC(=O)c1cccs1)NCc1ccco1`, in that order: 10.5% and “inactive”.
